The source of these data is PubChem BioAssay AID463173 (ICCB-Longwood Screening Facility, Harvard Medical School, 2010).

The whole screen tested about 52,000 compounds, of which about 4,300 (8.3%) were called active. No stated cut-off is given here; in the data, active means survival mostly below about 52% (no sharp cut-off); inactive means mostly above about 56%. Only a selection was taken, and actives are over-represented in it overall.

In the assay the test system is DeltatarO mutant. Briefly: S. aureus survival, RN4220 and DeltatarO strains – OD600, teichoic acid synthesis inhibitors, primary screen (AID 463173). Particulars: S. aureus RN4220 wild type/DeltatarO growth, OD600, 18 h, hits give low values, screened at 18.75 µg/mL (by protocol).
Regarding `Cc1ccc(Cn2cc3c(n2)-c2c(oc(C(=O)Nc4ccc(F)cc4F)c2C)CC3)cc1`, the survival is 85% (inactive).

For `COc1ccccc1N1CCN(c2cc(C)nc3nc(-c4ccc(C)cc4)nn23)CC1`, the survival is 40% (active).

Consider `CCOc1ccc(C(=O)c2cnc3ccc(Cl)cc3c2S(=O)(=O)c2ccc(C)cc2)cc1`, for which the survival was 80% (inactive).

Consider `CCOc1ccccc1NC(=O)Cn1nc2c3cc(F)ccc3n(Cc3cccc(C)c3)cc-2c1=O`, for which the survival was 72% (inactive).

Take `Cc1cc(F)ccc1NC(=O)Cn1nc(N2CCN(c3ccccc3)CC2)ccc1=O`: the survival is 80% (inactive).

With `N#Cc1ccc(C(=O)N2CCN(c3nc4ccc(F)cc4s3)CC2)cc1`, the survival is 72% (inactive).

Take `Cc1cccc(NC(=O)Cc2csc(COc3cccc(C)c3)n2)c1`: the survival is 74% (inactive).

For the compound `CCOC(=O)Cn1c(=O)oc2cc(S(=O)(=O)N3CCN(c4ccc(F)cc4)CC3)ccc21`, the survival was 117% (inactive).

Regarding `CCOCCCNC(=O)c1ccc(NC(=O)N2CCCCc3ccccc32)cc1`, the survival was 89% (inactive).

As for `CCSc1ncc(Cl)c(C(=O)N(Cc2ccccc2Cl)C2CCS(=O)(=O)C2)n1` (stereo not given), the survival was 83% (inactive).

For the compound `Cc1ccc(N(C)C(=O)CC(C)S(=O)(=O)c2ccc3c(c2)NC(=O)CO3)cc1` (stereo not given), the survival is 120% (inactive).

`COc1ccccc1N1CCN(c2ncnc3c2cnn3-c2ccc(C)cc2)CC1`: the survival is 91% (inactive).

For `O=C(NCCc1ccc(Cl)cc1)C(=O)NCC(c1ccco1)S(=O)(=O)c1cccs1` (stereo not given), the survival is 20% (active).

`Nc1nc(N)c(S(=O)(=O)c2ccccc2)c(Nc2ccc(F)cc2)n1`: the survival was 72% (inactive).

`O=C(CSc1oc(-c2ccccc2)nc1S(=O)(=O)c1ccc(Cl)cc1)Nc1ccc(F)cc1`: the survival is 162% (inactive).

On to `CN(C)C(=O)COc1ccc(S(=O)(=O)c2ccc(OCC(=O)N(C)C)cc2)cc1`, for which the survival is 109% (inactive).

With `Cc1cccc(COc2ccc(-c3cc(C(F)(F)F)n4nc(C)cc4n3)cc2)c1`, the survival is 9% (active).

In the case of `COc1cccc(C(C(=O)NC2CCCCC2)N(C(=O)c2ccccn2)c2cccnc2)c1` (stereo not given), the survival was 81% (inactive).

On to `CCN1CCN(CCCNC(=O)Cn2nc(C)n3c(cc4cc(C)ccc43)c2=O)CC1`, for which the survival is 98% (inactive).

Turning to `COc1cccc(-c2cc(C(=O)Nc3ccc(F)cc3)[nH]n2)c1`, the survival was 73% (inactive).

As to `CCOc1cc(-c2nnc(SCC(=O)NCCCOC)nc2-c2ccc(OC)c(OCC)c2)ccc1OC`, the survival is 73% (inactive).

For the compound `CC1CCc2c(sc3ncnc(NCCOCCO)c23)C1` (stereo not given), the survival was 98% (inactive).

With `Cc1sc2c(c1C)c(=O)n(-c1ccc(Cl)cc1)c(=O)n2Cc1cc(=O)n2cc(Br)ccc2n1`, the survival is 76% (inactive).

In the case of `O=C(CNS(=O)(=O)c1ccc(Cl)cc1)NC1CCCC1`, the survival was 67% (active).

Regarding `CCCCNc1ccc(-c2nc(-c3ccco3)no2)cc1[N+](=O)[O-]`, the survival was 57% (inactive).

As to `Cc1cccc(NC(=O)N2CCc3c(sc4c3CCCC4)C2c2ccc(F)cc2)c1` (stereo not given), the survival is 37% (active).

Consider `O=S(=O)(NC1CCCCC1)c1cc(Cl)ccc1Cl`, for which the survival was 96% (inactive).

On to `COc1ccc(-n2c(=O)c3ccc(C(=O)NCc4ccc(C)cc4)cc3n(CC(=O)Nc3cccc(F)c3)c2=O)cc1`, for which the survival is 79% (inactive).

Consider `O=c1[nH]c(SCc2cccc(Cl)c2)nc2c1CCC2`, for which the survival is 85% (inactive).

For `O=C(NCCc1ccccc1)c1ccc2c(c1)CCN2S(=O)(=O)c1ccc(Br)cc1`, the survival was 67% (inactive).

On to `C=CCNC(=S)N1CCC(C(=O)c2ccc(C)cc2)CC1`, for which the survival is 103% (inactive).

For `Cc1ccc(C(=O)Nc2nnc(S(=O)(=O)N3CCCc4ccccc43)s2)cc1`, the survival is 39% (active).

With `COc1cc(C2Nc3c(C)cc(C)cc3-c3cc(C)nn32)cc(OC)c1O` (stereo not given), the survival was 131% (inactive).

With `Cc1ccc2cccc(NC(=O)c3ccc(-c4cccc([N+](=O)[O-])c4)o3)c2n1`, the survival is 67% (inactive).

For the compound `CCCCCSc1ncnc2c1sc1nc(N3CCOCC3)c3c(c12)CCCC3`, the survival was 69% (inactive).

On to `CC(=O)c1ccc(NC(=O)COc2ccccc2-c2nc(-c3ccc(C)cc3)no2)cc1`, for which the survival was 57% (inactive).

As to `Cc1cccc(NC(=O)CSc2nc3c([nH]c4ccccc43)c(=O)n2-c2ccc(F)cc2)c1C`, the survival was 49% (inactive).

As for `Cc1ccc(C)c(NC(=O)Cn2ncc3c(C)n(Cc4ccc(F)cc4)c(C)c3c2=O)c1`, the survival is 71% (inactive).

As for `O=C(C1CCC(CNS(=O)(=O)c2cccs2)CC1)N1CCN(c2ccc(Cl)cc2)CC1` (stereo not given), the survival was 60% (inactive).

Take `CCCCOc1ccc(C(=O)N(Cc2nc(-c3ccc(Cl)cc3)no2)C(C)C)cc1`: the survival is 59% (inactive).

In the case of `COc1c(Cl)cc(Cl)cc1C(=O)Nc1cccc(-c2nc3ccccc3o2)c1C`, the survival is 109% (inactive).

On to `CCOC(=O)c1c(NC(=O)c2cc(-c3ccc(OC)cc3)on2)sc(C)c1C`, for which the survival is 45% (active).

`Cc1nn(CCC(=O)N2CCN(c3ccccc3)CC2)c(C)c1S(=O)(=O)N1CCCC1`: the survival is -5% (active).

Regarding `Cc1ccccc1NS(=O)(=O)c1ccc2[nH]cc(C(=O)NC(C)c3ccccc3)c(=O)c2c1` (stereo not given), the survival is 90% (inactive).

On to `CCOc1ccc(NS(=O)(=O)c2ccc(C(=O)N(C)C)s2)cc1`, for which the survival is 76% (inactive).

Take `Cc1cccc(CSc2ccc(-c3cccs3)nn2)c1`: the survival is 79% (inactive).

With `CCc1nn(CC(=O)NCCc2ccc(Cl)cc2)c(=O)c2cc3c(OC)cccc3n12`, the survival is 75% (inactive).

`CCCCNC(=O)CSc1nc2nc(C)c(Cc3ccccc3C)c(C)n2n1`: the survival is 39% (active).

With `CCCCN1C(=O)C(O)(CC(=O)c2ccc(C(C)(C)C)cc2)c2ccccc21` (stereo not given), the survival is 28% (inactive).

For the compound `Cc1ccc(S(=O)(=O)c2nc(-c3cccs3)oc2SC(C)c2ccccc2)cc1` (stereo not given), the survival is 55% (inactive).

With `Cc1ccc(S(=O)(=O)c2cn(CC(=O)Nc3ccc4c(c3)OCO4)c3ccccc3c2=O)cc1C`, the survival is 112% (inactive).

Turning to `Cc1ccc(C)c(Cn2c(C3CC(=O)N(c4ccccc4C)C3)nc3ccccc32)c1` (stereo not given), the survival was 80% (inactive).

As for `CCCn1c2ccccc2c2cnn(CC(=O)NCCc3ccc(C)cc3)c(=O)c21`, the survival is 128% (inactive).

As to `CC(C)Oc1ccc(CNS(=O)(=O)c2ccc3c(c2)C(C)(C)C(=O)N3C)cc1`, the survival was 84% (inactive).

In the case of `CCn1cc2nc(SCc3c(F)cccc3Cl)n(CCc3ccccc3)c(=O)c2n1`, the survival was 52% (active).

In the case of `O=C(Nc1nnc(S(=O)(=O)N2CCCCCC2)s1)c1cccc(Br)c1`, the survival was 9% (active).

With `O=C(CSc1ccc(-c2ccccn2)nn1)Nc1ccc(F)cc1F`, the survival is 38% (inactive).

With `Cc1ccccc1Nc1c(-c2ccsc2)nc2c(C)cccn12`, the survival is 8% (active).

Turning to `COc1ccc(CNC(=O)CN2C(=O)COc3ccc(S(=O)(=O)Nc4ccccc4)cc32)cc1`, the survival was 66% (inactive).

As for `CCOc1ccc(CCNC(=O)c2sc3nc4n(c(=O)c3c2C)CCCC4)cc1`, the survival was 75% (inactive).
